Screening results as filed in PubChem BioAssay.
GPR151 activ = human GPR151 activation | PathHunter beta-arrestin GPR151 cells, luminescence | activation, % at 11.2 µM | 650,000 compounds, 1% hits; in the data active = activation above about 4.9%;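 also: 0% = median of compound wells and 100% = cells with positive control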
FBW7 act = human FBW7 E3 ligase activation, primary screen | Q969H0 | AID 1259310 | 650,000 compounds, 0.13% hits | AlphaScreen FBW7–phospho-cyclin E peptide binding, activator screen | normalized activity (activation), % at 26.1 µM; in the data active = normalized activity above about 1.9%;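 also: purified mutant Fbw7 with reduced substrate affinity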
MITF inh = inhibitors of human MITF | O75030 | AlphaScreen MITF homodimerization, bead proximity signal | inhibition, % at 2.6 µM | 650,000 compounds, 0.91% hits | AID 1259374; in the data active = inhibition above about 50%;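 also: 0% = vehicle wells with protein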
Target sequence (O75030 whole entry, looked up): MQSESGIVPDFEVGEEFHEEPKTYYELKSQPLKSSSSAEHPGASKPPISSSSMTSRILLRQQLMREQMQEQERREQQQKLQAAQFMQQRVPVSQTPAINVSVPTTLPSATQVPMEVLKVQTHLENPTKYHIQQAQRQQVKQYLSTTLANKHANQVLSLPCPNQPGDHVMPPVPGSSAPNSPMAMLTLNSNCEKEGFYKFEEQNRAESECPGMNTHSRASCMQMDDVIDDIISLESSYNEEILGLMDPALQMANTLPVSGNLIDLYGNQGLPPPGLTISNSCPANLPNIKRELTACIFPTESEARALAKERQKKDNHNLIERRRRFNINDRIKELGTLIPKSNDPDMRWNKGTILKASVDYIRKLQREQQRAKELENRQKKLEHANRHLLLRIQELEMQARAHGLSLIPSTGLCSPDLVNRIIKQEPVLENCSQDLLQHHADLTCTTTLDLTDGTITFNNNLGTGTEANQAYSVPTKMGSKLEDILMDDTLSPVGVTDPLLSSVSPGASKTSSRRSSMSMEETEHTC
TEAD-YAP inh = TEAD-YAP interaction inhibition. HEK-TIYL cells, TEAD-Gal4/YAP UAS-luciferase luminescence. inhibition, % at 9.12 µM. 640,000 compounds, 1.4% hits. AID 1259422; in the data active = inhibition above about 32%;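 also: 0% = median of test compound wells and 100% = reference inhibitor wells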
* = called active by the depositor; ! = a repeat was not active. Compounds with a hit are over-represented: about 3.5% of the library has one in this group of screens.

SMILES | GPR151 activ | FBW7 act | MITF inh | TEAD-YAP inh
CCCNc1ccc2ncc(-c3ccc(N4CCOCC4)cc3)n2n1 | 0 | 0 | 8 | 10
O=C(Nc1ccc(O)cc1)c1ccc([N+](=O)[O-])cc1 | 1 | 0 | 11 | 55*
CCOc1cc([N+](=O)[O-])c2[nH]c(C(=O)O)c(C)c2c1 | -1 | 0 | -9 | 45*
COCCNc1ccc2ncc(-c3ccc4c(c3)OCO4)n2n1 | 2 | 0 | 4 | 39*
CCOc1ccccc1OCC(=O)N/N=C/c1ccc(O)cc1 | 0 | 0 | 8 | 57*
COc1ccc(C2C(C(=O)NCCCN3CCCCCC3)c3ccccc3C(=O)N2Cc2ccc(F)cc2)cc1 (stereo not given) | -1 | 0 | 21 | -9
Cc1ccccc1OCC(=O)NNC(=O)C(C)Oc1ccc(Cl)cc1Cl (stereo not given) | 1 | 0 | 2 | 4
COc1cccc(NC(=O)c2ccc(NCc3ccccc3OC)c([N+](=O)[O-])c2)c1 | 1 | 0 | 2 | 49*
Cc1cc(C)nc(SCc2cc(=O)c(OC(=O)C(C)(C)Oc3ccc(Cl)cc3)co2)n1 | 1 | 0 | -3 | -10
Nc1cccc(-c2nc(NCCCN3CCCC3=O)c3ncn(-c4ccsc4)c3n2)c1 | 0 | 0 | 13 | 62*
COc1cccc(C2=Nn3c(nnc3-c3cccc(C)c3)SC2)c1 | 0 | 0 | 9 | 48*
COc1cc(-c2cn[nH]c2)c(F)cc1NC(=O)C(N)c1cccc(F)c1 (stereo not given) | -1 | 0 | 8 | 11
CCOC(=O)c1ccc(NC(=O)c2ccc(Cl)c(S(=O)(=O)N3CCOCC3)c2)cc1 | 3 | 0 | 11 | 73*
O=C(c1n[nH]c2c1CCCC2)n1ccnc1 | 1 | 0 | 10 | 54*
CCC(=O)Nc1cccc(NC(=O)CSc2nnnn2-c2ccccc2)c1 | -1 | 0 | 5 | 8
CCOCC(=O)Nc1cc([N+](=O)[O-])ccc1OC | 1 | 0 | 8 | 4
O=C(NCCc1ccc(O)cc1)c1csc(Nc2ccc(-n3ccnc3)cc2)n1 | -2 | 0 | 25 | 31
CCOc1cccc2c1NC(c1ccc(C(=O)O)cc1)C1CC=CC21 (stereo not given) | 0 | -2 | 59* | -8
COc1cc2nc(CN3CCN(c4ccccn4)CC3)[nH]c(=O)c2cc1OC | 2 | 0 | 0 | 73*
COc1ccc2c(c1OC)C(=O)OC2Nc1cccc(NC(C)=O)c1 (stereo not given) | 0 | 1 | 9 | -2
CC1=C(C(=O)OCc2ccccc2)C(c2ccc(O)cc2)n2nnnc2N1 (stereo not given) | 0 | 0 | -22 | -6
CC(=O)Oc1ccc(C(=O)O/N=C(\N)c2cccnc2)cc1 | -8 | 0 | 3 | 35*
CC(Nc1ncnc(N)c1[N+](=O)[O-])C1CC2CCC1C2 (stereo not given) | 5 | 0 | 1 | -4
COc1ccc(C)cc1NC(=O)CCSCCC(=O)Nc1cc(C)ccc1OC | 1 | 0 | 1 | 33*
c1ccc2c(NC3CCCC3)nc(N3CCNCC3)nc2c1 | 2 | 0 | 2 | -5
SMILES | GPR151 activ | FBW7 act | MITF inh | TEAD-YAP inh
N#Cc1ccc(-c2ccccc2)nc1SCc1ccccc1F | 2 | 0 | -7 | 43*
O=C(Nc1cc(Cl)ccc1Oc1ccc(Cl)c2ccccc12)c1cc(Cl)cc(Cl)c1O | 1 | 0 | 2 | 4
O=C(CCC(=O)c1cccs1)NC1=NCCS1 | -1 | 0 | 9 | 8
Clc1cccc(-n2ncc3c(NCCCn4ccnc4)ncnc32)c1 | -2 | 0 | -4 | 56*
COc1ccc(OCC(=O)Nc2cc([N+](=O)[O-])ccc2O)cc1 | -7 | 0 | -1 | 90*
Cc1cnc(Nc2ncccn2)nc1NCc1cccc(C(F)(F)F)c1 | 0 | 0 | -11 | 0
CC1=CC(C)(C)N2C(=O)C(=O)c3cc(OC(=O)C4CCCO4)cc1c32 (stereo not given) | 0 | 0 | 12 | 57*
COc1ccc2cc3cc(C(=O)N4CCCCC4C)oc3nc2c1 (stereo not given) | -3 | 0 | -6 | 36*
CCn1c2ccccc2c2cc(CN3CCN(C(=O)c4cccc(OC)c4OC)CC3)ccc21 | 1 | 0 | 19 | -2
COC(=O)c1sc(N)c(C(=O)OC)c1COC(=O)c1c(C)noc1C | -1 | 0 | 9 | 46*
c1ccc(-c2nc3ccccc3s2)cc1 | -2 | 0 | 8 | -36
Cc1cc(C)c(S(=O)(=O)Nc2ccc3c(c2)CCCN3C(=O)C(C)C)cc1C | 1 | 2.0* | -7 | 2
CCN(CC)c1ncnc2c1cnn2-c1ccc(Cl)cc1 | 0 | 0 | -6 | 70*
CCOC(=O)c1c(NC(=O)CSc2n[nH]c(-c3ccccc3)n2)sc(C(C)=O)c1C | 2 | 0 | 6 | 4
O=C(Nc1ccc(Cl)cn1)c1ccc(C2CCCCC2)cc1 | -1 | 0 | 18 | 40*
O=C(NCCNc1ccc([N+](=O)[O-])c(NC2CC2)c1)c1ccc(Br)cc1 | 2 | 0 | 2 | 0
O=C(O)c1ccccc1-c1nc2ccc([N+](=O)[O-])cc2[nH]1 | -8 | 0 | 15 | 17
O=C(OC(c1ccccc1)c1nccc2ccccc12)c1ccccc1 (stereo not given) | 0 | 0 | 9 | 72*
C#CCN(CC#C)c1ccc(Cl)cc1 | 0 | 0 | -5 | 1
CN(C)c1ccc(/C=N/N2C(=O)C3C4C=CC(C4)C3C2=O)o1 (stereo not given) | 1 | 0 | 5 | 3
CN(c1ccc(Br)cc1)S(=O)(=O)c1cc2c(cc1Cl)NC(=O)CO2 | 2 | 0 | 8 | 1
COc1ccc(-c2cnc(NCc3cnc(C)cn3)nc2)cc1 | -2 | 1 | 9 | 46*
O=C(Nc1ccc2c(c1)OCCO2)c1ccccc1Br | -3 | 0 | -4 | 37*
CCN(CC)C1=CC(=[N+]2CCCC2)CC(C)(C)C1 | 1 | 0 | 10 | 60*
Cc1cccc(-n2nc3c(c2NC(=O)Cc2ccc(F)cc2)CS(=O)C3)c1C (stereo not given) | -1 | 0 | -4 | 0
Cc1ccc(NC(=O)c2sc3cc(C)ccc3c2Cl)cc1 | 1 | 0 | -8 | -37
Cc1ccc(NC(=O)N(Cc2cc3cc4c(cc3[nH]c2=O)OCCO4)CC2CCCO2)cc1 (stereo not given) | 1 | 0 | 8 | 55*
O=C1c2ccccc2NC(c2cccc([N+](=O)[O-])c2)N1c1ccc(F)cc1 (stereo not given) | 0 | 0 | 5 | 10
